The record followed here is PubChem BioAssay (NCATS).

Records with an inconclusive call do not appear. Activity calls are given as the source filed them. The call rests on the fitted dose curve; in most records, active means well fitted cell-killing curve with a large enough effect; inconclusive means small, poorly fitted or top-dose-only effect, or effect the other way; inactive means no such curve, though single readings can be large or run the other way.

A word on the viability: it is a read-out of living cells in per cent, often relative to untreated cells.
Potency means the concentration at half of the fitted maximal effect.

The experiment is described as follows: Quantitative highthroughput screen to assess conditional lethalithy of NOMO1 cells grown in Human Plasma-Like Medium with dialyzed fetal bovine serum (HPLM+ds) (AID 1963878). Further: nearly all actives have a fitted effect of over 35% in size. The settings on record: NOMO1 AML cells in HPLM+ds, CellTiter-Glo viability, 48 h; series mostly up to 45.8 µM; viability: at the top concentration. The source says:
Assay Provider: Jason Cantor Ph.D.
Department of Biochemistry
University of Wisconsin-Madison, Madison, WI, USA
Chemical screening studies have identified drug sensitivities across hundreds of cancer cell lines but most putative therapeutics fail to translate. Discovery and development of drug candidates in models that more accurately reflect nutrient levels in human blood is a major challenge. Here we performed high-throughput screens in conventional versus Human Plasma-Like Medium (HPLM) to identify compounds that were "missed" when screening using the artificial culture condition. Sets of conditional anticancer compounds spanned phases of clinical development and included non-oncology drugs were assessed. […] We also traced conditional phenotypes for several chemotherapeutics to availability of HPLM-specific metabolites and confirmed others for compounds whose reported targets are encoded by nonessential genes. Our findings establish generalizable strategies for exploiting conditional lethality in HPLM to reveal therapeutic candidates and mechanisms of action in cancer cells.
Described herein are the results of each viability screens against three cell lines: NOMO1 (an acute myeloid leukemia cell line); P12-Ichikawa (a T-cell acute lymphoblastic leukemia); and SEM (a B-cell ALL). Each assay was screened using 3 different cell culture media: homemade human plasma-Like medium with 10% dialyzed fetal bovine serum (HPLM+ds); RPMI1640 with 10% untreated FBS and 5mM glucose (RPMI+s); and RPMI1640 with 10% dialyzed fetal bovine serum and 5 mM glucose (RPMI+ds).
PROTOCOL TABLE (as described by Inglese J, Shamu CE and Guy RK. 2007)
SEQUENCE No. (e.g., 1, 2, 3, etc.); […] (e.g., Cells, Incubation, Reagent, etc.); VALUE and DESCRIPTION.
1; Cells; 5 uL; white, solid bottom 1536-well Greiner assay plate.
2; Compounds; 23 nL; Kalypsis pin tool (Wako USA) equipped with a 1536-well pin head to transfer to the assay plates.
3; Incubation; 48 hours; 37C incubation.
4; Reagent; 3 uL; CellTiter Glo (Promega).
5; Incubation; 5 min, room temperature
6; Detection; Luminescence, Viewlux PerkinElmer.
NOTES (numbers refer to Sequence numbers above)
1. Briefly, 5 ul of cell reagent was dispensed using a Multidrop Combi Dispenser. The NOMO1 and SEM cells were plated at 500 cells/well and the P12-Ichikawa line at 1000 cells/well.
2. After seeding the cells, 23 nL of MIPE 4.1 library compounds (in DMSO) were added to each plate using a Kalypsys 1536 Pintool dispenser. Bortezomib at final concentration of […] and DMSO were added to each plate as positive and negative controls respectively. For each screen, MIPE 4.1 compounds were added over an eleven-point concentration range […] in 3-fold dilutions.
3. Each plate was covered with a stainless steel gasketed lid to prevent evaporation and incubated for 48 hour at 37C, 95% relative humidity, and 5% CO2.
4-5. Three microliter CellTilter-GloTM luminescent substrate mix (Promega) reagent was added to the assay plate and incubated at room temperature for 5 min.
6. The luminescence signal was measured using a ViewLux (PerkinElmer) multiplate reader with a 2 second exposure time per plate. Data for each compound were normalized as percent viability such that measurements for DMSO and the empty well controls in each plate were defined as 100% and 0%, respectively.
Background: In ATP-based viability assays light output follows the ATP content of the culture.
Regarding `C[C@H](NC(=O)c1sccc1OCc1ccc(Cl)cc1)c1ccccc1`, the “viability” value was 93.7% (inactive).
As for `CCCCC(CC)COC(=O)C(C#N)=C(c1ccccc1)c1ccccc1` (stereo not given), the “viability” value was 103% (inactive).
Same read-out and setting: under `CCCNCC(O)COc1ccccc1C(=O)CCc1ccccc1` (stereo not given) stands 88.4% (inactive).
On to `CC(=O)Nc1ccc([C@H](C)C(=O)Nc2ncc(C(C)C)s2)cc1`, for which the Potency was 7.43 µM (active).
For the compound `O=c1oc2cc(O)ccc2s1`, the “viability” value was 91.4% (inactive).
The same measure, in the same setting: under `O=C(Nc1c(Cl)cncc1Cl)c1ccc(OC(F)F)c(OCC2CC2)c1` stands 86.7% (inactive).
On to `CC1=C(C(=O)Nc2cc3cn[nH]c3cc2F)C(c2ccc(C(F)(F)F)cc2)CC(=O)N1` (stereo not given), for which the Potency was 11.8 µM (active).
Take `COC(=O)C1=C(C)NC(C)=C(C(=O)OC(C)C)C1c1cccc2nonc12` (stereo not given): the “viability” value was 105% (inactive).
Still for that read-out and setting: under `COc1cccc(-c2cc(=O)c3ccccc3o2)c1N` stands 80.9% (inactive); under `Cc1cccc(C#Cc2ccccc2)n1`, 83.4% (inactive).
On to `COc1ccc2c3c1OC1C[C@@H](O)C=C[C@@]31CCN(C)C2` (stereo not given in full), for which the “viability” value was 105% (inactive).
Take `CON(C)C(=O)N1N=C(c2cc(F)ccc2F)S[C@]1(CCCN)c1ccccc1`: the “viability” value is 18.4% (inactive).
On the same count and under the same terms, under `CNCc1ccc(-c2[nH]c3cc(F)cc4c3c2CCNC4=O)cc1` stands 102% (inactive); under `CCC(C)n1ncn(-c2ccc(N3CCN(c4ccc(OC[C@H]5CO[C@](Cn6cncn6)(c6ccc(Cl)cc6Cl)O5)cc4)CC3)cc2)c1=O` (stereo not given in full), 92.4% (inactive).
Still for that read-out and setting: under `COc1ccc2c(c1)c(CC(=O)OCC(=O)O)c(C)n2C(=O)c1ccc(Cl)cc1` stands 102% (inactive); under `O=c1ccn([C@@H]2O[C@H](CO)[C@H](O)[C@H]2O)c(=O)[nH]1`, 102% (inactive).
With `C=CC(=O)Nc1ccc2ncnc(Nc3ccc(OCc4cccc(F)c4)c(Cl)c3)c2c1`, the Potency is 2.35 µM (active).
As to `CCOC(=O)c1c(C)n(C)c2ccc(O)cc12`, the “viability” value is 96.3% (inactive).
In the case of `NC1(c2ccc(-c3nc4ccn5c(=O)[nH]nc5c4cc3-c3ccccc3)cc2)CCC1`, the Potency is 20.9 µM (active).
For `NC[C@H]1O[C@H](O[C@@H]2[C@@H](O)[C@@H](O[C@H]3O[C@H](CO)[C@@H](O)[C@H](N)[C@@H]3O)[C@H](N)C[C@@H]2N)[C@H](O)[C@@H](O)[C@H]1O`, the “viability” value was 98.9% (inactive).
`C=CC(=O)Nc1cccc(Nc2nc(NC3CCC(N(C)C)CC3)nc3c2ncn3C(C)C)c1` (stereo not given): the Potency was 2.35 µM (active).
With `CCCCOCCOc1nc(-c2ccc(C(=O)O)c(F)c2)sc1C`, the “viability” value was 98.9% (inactive).
With `COc1ccc(CCN2CCN(CCCc3ccccc3)CC2)cc1OC`, the “viability” value was 103% (inactive).
Still for that read-out and setting: under `C[C@]12CC[C@H](O)CC1=CCC1C2CC[C@]2(C)C(n3cnc4ccccc43)=CCC12` (stereo not given in full) stands 102% (inactive).
For the compound `CC(C)C[C@H](NC(=O)CNC(=O)c1cc(Cl)ccc1Cl)B1OC(=O)CC(CC(=O)O)(C(=O)O)O1` (stereo not given in full), the Potency was 0.372 µM (active).
The same measure, in the same setting: under `COc1ccc(C(C)=O)c(O)c1` stands 0.935 µM (active).
With `CN1c2cc(O)c(N=NC(N)=O)cc2CC1S(=O)(=O)O` (stereo not given), the “viability” value was 84.2% (inactive).
With `Nc1cc(C(F)(F)F)c(-c2cc(N3CCOCC3)nc(N3CCOCC3)n2)cn1`, the Potency was 1.18 µM (active).
Same read-out and setting: under `COc1cc(C=CC(=O)CC(=O)C=Cc2ccc(O)c(OC)c2)ccc1O` stands 24.1 µM (active); under `C=CCNc1c(O)cc2c(O)c1C[C@@H](C)C[C@H](OC)[C@@H](O)[C@@H](C)C=C(C)[C@H](OC(N)=O)[C@@H](OC)C=CC=C(C)C(=O)N2`, 13.2 µM (active); under `COc1cc(Nc2c(C#N)cnc3cc(OCCCN4CCN(C)CC4)c(OC)cc23)c(Cl)cc1Cl`, 3.72 µM (active).
Take `CC(=O)N1CCN(c2ccc(OC[C@H]3CO[C@](Cn4ccnc4)(c4ccc(Cl)cc4Cl)O3)cc2)CC1`: the “viability” value was 81% (inactive).
Still for that read-out and setting: under `Cc1ccc(C(=O)Nc2cccc(C(F)(F)F)c2)cc1Nc1nc(-c2cccnc2)nc2c1cnn2C` stands 103% (inactive).
Same read-out and setting: under `Fc1ccc(Cl)cc1-c1nc(Nc2ccncc2)c2nccnc2n1` stands 98.6% (inactive).
Consider `COc1cc(N2CCC(C(N)=O)CC2)ccc1Nc1nc(N)c(Cl)c(Nc2ccccc2S(=O)(=O)C(C)C)n1`, for which the Potency is 16.6 µM (active).
Consider `C=C1[C@H](n2cnc3c(=O)[nH]c(N)nc32)C[C@H](O)[C@H]1CO`, for which the Potency is 4.18 µM (active).
Turning to `CC1(C)Cc2c(-c3ccccc3)c(-c3ccc(Cl)cc3)c(CC(=O)O)n2C1`, the “viability” value was 93.9% (inactive).
`NCc1ccc(OCCCc2sc(-c3ccc4c(c3)/C(=N/Nc3nc5ccccc5s3)CCC4)nc2C(=O)O)cc1`: the “viability” value was 19.2% (inactive).
For the compound `Cc1cnc(Nc2cccc(CN3CCOCC3)c2)nc1Nc1cccc(S(=O)(=O)NC(C)(C)C)c1`, the “viability” value is 88.7% (inactive).
For `COc1cc2nccc(Oc3ccc(NC(=O)NC4CC4)c(Cl)c3)c2cc1C(N)=O`, the Potency was 18.7 µM (active).
